Among the data in PubChem BioAssay (NCATS) are Potency values, retold here.

Holding throughout (assay): qHTS profiling for inhibitors of Plasmodium falciparum proliferation (AID 504749); also: nearly all actives have a fitted effect of over 60% in size
Holding throughout (settings): P. falciparum in erythrocytes, SYBR Green DNA, 72 h; series mostly up to 28.7 µM

One experiment concerns CP237. Put shortly: (§1)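 SYBR Green fluorescence (ex 485 nm, em 535 nm) reports parasite DNA after 72 h compound exposure of infected red cells at 0.3% parasitemia, 2.5% hematocrit; signal normalized to 0.29 uM artemisinin and vehicle wells.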
A further experiment concerns CP238. Put shortly:
as §1

A further experiment relates to CP247. Put shortly:
as §1

A further experiment concerns CP250. Put shortly:
as §1

The subject of the next experiment is CP252. Put shortly:
as §1

For a further experiment, the system named is CP256. Put shortly: as §1
The test system of a further experiment is CP260. Put shortly:
as §1

For the next experiment, the system named is CP262. Put shortly: as §1
In the next experiment the test system is CP265. Put shortly:
as §1

The test system of the next experiment is CP266. Put shortly: as §1

Results filed as inconclusive are left out. Calls of active or inactive are those of the source. Calls follow the shape of the dose curve; as a rule, active = well fitted inhibition curve with a large enough effect; inconclusive = small, poorly fitted or top-dose-only effect; inactive = flat fitted curve, though single readings scatter.
Potency is read from the fitted curve at half-maximal effect.

`C[C@@H]1CN(c2c(F)c(F)c3c(=O)c(C(=O)O)cn(C4CC4)c3c2F)C[C@H](C)N1`: the Potency result with CP237, with CP238, in the experiment with CP247, with CP250, with CP252 and in the experiment with CP256 was “inactive” each time. In addition, the Potency result with CP260, in the experiment on CP262, with CP265 and with CP266 was “inactive” in each case.
With `CCCCCCCCCCCCOS(=O)(=O)O`, the Potency result with CP237, in the experiment on CP238, in the experiment with CP247, in the experiment with CP250, in the experiment on CP252 and in the experiment on CP256 was “inactive” in each case. Further, the Potency entry with CP260, in the experiment with CP262, with CP265 and in the experiment with CP266 was “inactive” throughout.
`O=C(O)CN1C(=O)c2cccc3cccc(c23)C1=O`: the Potency entry in the experiment on CP237, with CP238, in the experiment with CP247, with CP250, in the experiment on CP252 and in the experiment with CP256 was “inactive” throughout. Moreover, the Potency entry in the experiment with CP260, with CP262, in the experiment with CP265 and in the experiment on CP266 was “inactive” each time.
For `O=C(O)COc1nn(Cc2ccccc2)c2ccccc12`, the Potency entry in the experiment with CP237, in the experiment on CP238, in the experiment with CP247, in the experiment on CP250, in the experiment with CP252 and with CP256 was “inactive” each time. Further, the Potency result with CP260, in the experiment with CP262, with CP265 and with CP266 was “inactive” in each case.
Regarding `CCN(CC)CCNC(=O)c1cc(Cl)c(N)cc1OC`, the Potency result in the experiment on CP237, with CP238, with CP247, in the experiment on CP250, in the experiment with CP252 and with CP256 was “inactive” in each case. Besides, the Potency entry with CP260, in the experiment with CP262, in the experiment with CP265 and with CP266 was “inactive” in each case.
As for `CC(=O)Oc1ccc(C2(c3ccc(OC(C)=O)cc3)C(=O)Nc3ccccc32)cc1`, the Potency result in the experiment with CP237, with CP238, in the experiment on CP247, in the experiment on CP250, with CP252 and in the experiment on CP256 was “inactive” each time. In addition, the Potency result with CP260, in the experiment with CP262, in the experiment with CP265 and in the experiment on CP266 was “inactive” each time.
As to `CC(=O)Nc1ccc(/C=N/NC(N)=S)cc1`, the Potency result in the experiment with CP237, with CP238, in the experiment on CP247, in the experiment on CP250, in the experiment with CP252 and with CP256 was “inactive” throughout. In addition, the Potency result with CP260, in the experiment on CP262, in the experiment with CP265 and with CP266 was “inactive” throughout.
As for `O=c1cc(CO)occ1O`, the Potency result in the experiment with CP237, in the experiment on CP238, in the experiment with CP247, with CP250, in the experiment with CP252 and in the experiment on CP256 was “inactive” in each case. Besides, the Potency entry with CP260, with CP262, in the experiment with CP265 and with CP266 was “inactive” each time.
On to `N[C@@H](CSCCCO)C(=O)O`, for which the Potency entry with CP237, in the experiment on CP238, in the experiment on CP247, with CP250, in the experiment with CP252 and in the experiment on CP256 was “inactive” in each case. The Potency result in the experiment on CP260, in the experiment with CP262, with CP265 and in the experiment with CP266 was “inactive” each time.
On to `COc1cc(C(=O)N2CCOCC2)cc(OC)c1OC`, for which the Potency result in the experiment on CP237, in the experiment on CP238, in the experiment on CP247, with CP250, in the experiment on CP252 and with CP256 was “inactive” in each case. The Potency entry with CP260, with CP262, with CP265 and with CP266 was “inactive” throughout.
Consider `O=C(CCCN1CCN(c2ccccn2)CC1)c1ccc(F)cc1`, for which the Potency result in the experiment with CP237, in the experiment with CP238, in the experiment with CP247, in the experiment on CP250, with CP252 and with CP256 was “inactive” in each case. Further, the Potency result in the experiment with CP260, in the experiment with CP262, in the experiment on CP265 and in the experiment on CP266 was “inactive” each time.
`COc1ccc2c(c1)C(=O)N(CCc1ccc(S(=O)(=O)NC(=O)NC3CCCCC3)cc1)C(=O)C2(C)C`: the Potency entry in the experiment with CP237, in the experiment on CP238, with CP247, in the experiment on CP250, with CP252 and in the experiment with CP256 was “inactive” each time. Also, the Potency result in the experiment with CP260, with CP262, in the experiment on CP265 and with CP266 was “inactive” each time.
For `NC1CCN(c2cccc(Cl)n2)CC1`, the Potency with CP237 is 12.6 µM (active). In addition, the Potency entry in the experiment on CP238, with CP247, with CP250, in the experiment with CP252, in the experiment on CP256 and in the experiment on CP260 was “inactive” each time. For the same compound, the Potency entry in the experiment on CP262, with CP265 and in the experiment on CP266 was “inactive” in each case.
As for `Cc1cc(CC(=O)O)n(C)c1C(=O)c1ccc(Cl)cc1`, the Potency result with CP237, with CP238, with CP247, in the experiment with CP250, in the experiment with CP252 and in the experiment on CP256 was “inactive” in each case. The Potency result in the experiment with CP260, in the experiment with CP262, with CP265 and with CP266 was “inactive” each time.
In the case of `O=c1cc[nH]c(=S)[nH]1`, the Potency entry with CP237, with CP238, with CP247, in the experiment on CP250, in the experiment with CP252 and in the experiment on CP256 was “inactive” throughout. Further, the Potency entry with CP260, in the experiment with CP262, with CP265 and with CP266 was “inactive” in each case.
Take `CCOC(=O)c1ccc(O)cc1`: the Potency result in the experiment with CP237, with CP238, in the experiment on CP247, in the experiment on CP250, in the experiment on CP252 and in the experiment on CP256 was “inactive” throughout. Further, the Potency result with CP260, with CP262, in the experiment with CP265 and in the experiment with CP266 was “inactive” each time.
Regarding `Oc1cccc(O)c1`, the Potency entry with CP237, with CP238, in the experiment on CP247, in the experiment on CP250, in the experiment on CP252 and in the experiment with CP256 was “inactive” each time. The Potency entry in the experiment with CP260, in the experiment on CP262, in the experiment with CP265 and with CP266 was “inactive” in each case.
For the compound `CCCCN(CCCC)CCCOC(=O)c1ccc(N)cc1`, the Potency result in the experiment with CP237, in the experiment with CP238, in the experiment with CP247, with CP250, in the experiment with CP252 and in the experiment on CP256 was “inactive” throughout. Further, the Potency entry in the experiment on CP260, in the experiment with CP262 and in the experiment on CP266 was “inactive” throughout.
Consider `NCCNCCNCCNCCN`, for which the Potency result with CP237, with CP238, in the experiment on CP247, with CP250, in the experiment on CP252 and in the experiment on CP256 was “inactive” throughout. In addition, the Potency entry in the experiment with CP260, in the experiment with CP262, in the experiment with CP265 and with CP266 was “inactive” each time.
As for `CNC(=O)Oc1ccc2c(c1)[C@]1(C)CCN(C)[C@@H]1N2C`, the Potency is 4.47 µM (active) in the experiment with CP237; 1.78 µM (active) in the experiment on CP238; 1.58 µM (active) in the experiment with CP247; 1.58 µM (active) in the experiment with CP250; 1.78 µM (active) with CP252; 2 µM (active) with CP256. In addition, the Potency in the experiment on CP260 was 8.91 µM (active); with CP265 it was 1.58 µM (active).
For `CCCCN1CCCC[C@H]1C(=O)Nc1c(C)cccc1C`, the Potency in the experiment with CP237 was 8.91 µM (active). In addition, the Potency entry in the experiment on CP238, with CP247, in the experiment with CP250, in the experiment with CP252, with CP256 and in the experiment with CP260 was “inactive” each time. Moreover, the Potency entry with CP262 and in the experiment on CP266 was “inactive” each time.
Turning to `CCCCOC(=O)c1ccc(O)cc1`, the Potency result in the experiment with CP237, in the experiment with CP238, in the experiment with CP247, with CP250, in the experiment on CP252 and in the experiment on CP256 was “inactive” each time. The Potency result with CP260, in the experiment with CP262, in the experiment on CP265 and in the experiment on CP266 was “inactive” throughout.
Take `Nc1ccc(S(=O)(=O)Nc2ccccc2)cc1`: the Potency entry in the experiment with CP237, in the experiment on CP238, in the experiment on CP247, with CP250, with CP252 and in the experiment with CP256 was “inactive” throughout. Moreover, the Potency result in the experiment with CP260, with CP262, in the experiment with CP265 and with CP266 was “inactive” throughout.
Consider `CCCn1cnc2c1c(=O)n(CCCCC(C)=O)c(=O)n2C`, for which the Potency result in the experiment with CP237, in the experiment with CP238, with CP247, with CP250, in the experiment on CP252 and in the experiment on CP256 was “inactive” throughout. For the same compound, the Potency entry in the experiment with CP260, in the experiment with CP262, with CP265 and in the experiment with CP266 was “inactive” in each case.
